An excerpt weighted towards active compounds, which were near 2.3% of everything screened.
TMEM16A act = activators or potentiators of mouse TMEM16A chloride channel | 0.3% of 340,000 active | Q8BHY3 | B-score at 10 µM | HEK293 TMEM16A/YFP-H148Q/I152L, iodide quench fluorescence; hits give low values;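 active means fluorescence-ratio B-score plate-corrected deviation score at least 3 library SD below zero, with starting fluorescence score within 5 deviations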;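 further: channel opened by trigger with iodide after compound preincubation; score built on the fluorescence ratio of max minus min over baseline; more negative score means more quench and so TMEM16A activation or potentiation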
Target sequence (Q8BHY3 whole entry, looked up): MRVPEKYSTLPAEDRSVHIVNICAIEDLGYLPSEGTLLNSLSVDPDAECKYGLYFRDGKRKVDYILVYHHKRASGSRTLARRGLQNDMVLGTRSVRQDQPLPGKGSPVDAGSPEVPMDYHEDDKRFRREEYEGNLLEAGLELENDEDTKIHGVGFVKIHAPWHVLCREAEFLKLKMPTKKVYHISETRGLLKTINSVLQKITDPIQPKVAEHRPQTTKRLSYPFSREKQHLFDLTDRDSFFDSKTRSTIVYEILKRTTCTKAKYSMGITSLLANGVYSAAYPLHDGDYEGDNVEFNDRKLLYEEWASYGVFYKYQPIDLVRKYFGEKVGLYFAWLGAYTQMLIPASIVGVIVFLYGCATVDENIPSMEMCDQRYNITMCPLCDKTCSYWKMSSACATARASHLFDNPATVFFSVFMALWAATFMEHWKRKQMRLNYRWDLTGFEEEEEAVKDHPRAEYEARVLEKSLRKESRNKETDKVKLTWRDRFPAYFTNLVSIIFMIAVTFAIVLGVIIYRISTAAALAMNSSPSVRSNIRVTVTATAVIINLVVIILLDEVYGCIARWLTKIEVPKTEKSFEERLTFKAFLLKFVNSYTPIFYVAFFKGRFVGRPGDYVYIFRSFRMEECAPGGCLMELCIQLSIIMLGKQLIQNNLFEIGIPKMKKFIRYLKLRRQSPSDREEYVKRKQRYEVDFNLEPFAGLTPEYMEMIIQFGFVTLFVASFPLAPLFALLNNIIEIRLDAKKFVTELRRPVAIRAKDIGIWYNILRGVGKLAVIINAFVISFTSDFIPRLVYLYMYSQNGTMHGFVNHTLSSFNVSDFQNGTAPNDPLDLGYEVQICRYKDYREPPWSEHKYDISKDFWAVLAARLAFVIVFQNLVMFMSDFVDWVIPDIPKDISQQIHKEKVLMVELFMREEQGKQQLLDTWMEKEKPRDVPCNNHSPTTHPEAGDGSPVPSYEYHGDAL
CHT PAM = human CHT allosteric activation. Q9GZV3. CHT-expressing cells, membrane potential dye, choline EC20; hits give high values; LV-AA mutant CHT in HEK293 cells. B-score at 10 µM. 0.49% of 310,000 active. AID 488977;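 active means initial fluorescence not abnormally high and integrated response B-score, plate-corrected, over 3 SD above library mean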
CHT inh = inhibitors of human choline transporter CHT; Q9GZV3; CHT-expressing cells, membrane potential dye, choline response; hits give low values; B-score at 10 µM; 0.86% of 310,000 active; AID 488975;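 active means B-score over 3 SD under the library average, and starting fluorescence ratio not unusually high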;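 further: choline stimulus applied at its EC90 after an EC20 pre-addition; B-score computed on integrated fluorescence ratio after choline addition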
TMEM16A inh = blocks the mouse calcium-activated chloride channel TMEM16A. normalized B-score (activity score, 25-100; higher = stronger inhibition) at 10 µM. Q8BHY3. 1.2% of 310,000 active. HEK293 TMEM16A/YFP iodide influx fluorescence, ionomycin. AID 588511;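 active means ratio plate-corrected score three or more library SD toward inhibition, starting fluorescence score within five deviations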;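 further: score derived from kinetic fluorescence span divided by baseline fluorescence per well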
CHT act confirm = human CHT activation, confirmatory screen; shares compounds with CHT PAM; CHT-expressing cells, membrane potential dye fluorescence (FDSS); % of choline EC20–EC90 response window; HEK293 expressing CHT LV-AA mutant; choline added at its EC20; 91% of 2,500 active; activation, % at 10 µM; AID 504833;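 active means primary screen active, with duplicate mean activation above negative control mean plus 3 SD, cut at about 11% in these data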
HEK293 MP dye = counter-screen for CHT activators: effect in parental HEK293 cells | shares compounds with CHT PAM | membrane potential dye fluorescence (FDSS); measured after EC20 choline addition | ratio readout change at 10 µM, hits read low | 62% of 2,500 active;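 active means duplicate-averaged ratio beyond 3 SD from buffer wells, up or down, though filed actives are nearly all decreases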
An asterisk follows results filed as active; i = inactive; · = no result given.

SMILES	TMEM16A act	CHT PAM	CHT inh	TMEM16A inh	CHT act confirm	HEK293 MP dye
CCc1ccc(N2CC(C(=O)OCC(=O)Nc3ccc(C#N)cc3)CC2=O)cc1 (stereo not given)	i	·	·	·	·	·
CCc1ccc(/C=C/c2c([N+](=O)[O-])c(=O)n(C)c(=O)n2C)cc1	i	i	i	i	·	·
CCOC(=O)c1ccc2c(c1)n(CCCS(=O)(=O)[O-])c(/C=C/c1ccc(Cl)cc1)[n+]2CC	i	11.2*	i	i	71.0*	-86.2*
Nc1nc(N(Cc2ccccc2)Cc2ccccc2)nc(C(F)(F)F)n1	i	·	·	·	·	·
CCOc1ccc(-c2cnc3n2CCC3)cc1	i	i	i	i	50.2*	-39.1*
c1ccc2c(N3CCCCC3)nc(N3CCOCC3)nc2c1	i	6.73*	i	i	40.2*	-43.7*
O=C(NCC1CCCN1S(=O)(=O)c1cccs1)c1cccc([N+](=O)[O-])c1 (stereo not given)	i	i	i	i	·	·
CCn1c(C)c(C(C)=O)c(N2CCCC2)nc1=S	i	i	i	i	2.7	i
Cc1ccsc1C(=O)C1CCCN(Cc2cccn2-c2ccc(Cl)cn2)C1 (stereo not given)	i	16.1*	i	i	49.3*	i
CN(CCOc1ccccc1)C(=O)CNC(=O)c1ccc(C(C)(C)C)cc1	i	·	·	·	·	·
c1cc2c3c(cccc3c1)C(N1CCCCCC1)=N2	i	i	i	i	50.1*	-57.2*
CC(C)NC(=O)C(=O)NCCC1CCCCN1S(=O)(=O)c1cccs1 (stereo not given)	i	i	i	i	·	·
COC(=O)c1ccc2nc(C)cc(Nc3ccccc3C)c2c1	i	6.59*	i	i	43.5*	-44.3*
COc1ccc(C(=O)N/N=C/c2cc3ccccc3[nH]c2=O)cc1	i	i	i	i	29.4*	-31.7*
Cc1c(CCOC(=O)CC23CC4CC(CC(C4)C2)C3)sc[n+]1CC(=O)c1ccc(Br)cc1	i	i	i	i	27.6*	-25.3*
Cc1ccc(S(=O)(=O)NCCC(=O)N2CCC(C(N)=O)CC2)cc1C	i	i	i	i	·	·
CC(=O)Nc1ccc(N2C(=O)CC(Sc3nc(C)cc(C)n3)C2=O)cc1 (stereo not given)	i	i	i	i	·	·
c1ccc(N2CCN(c3ccc4nncn4n3)CC2)nc1	i	9.75*	i	i	66.1*	-58*
COc1ccc(C(=O)NC(=O)COC(=O)CCS(=O)(=O)c2ccc(C)cc2)cc1	i	·	·	·	·	·
CSCC[C@H](NC(=O)[C@@H]1Cc2ccccc2CN1)C(=O)Nc1ccc2c(c1)OCO2	i	i	i	i	·	·
c1ccc(-c2nc(NCc3ccco3)c3ccccc3n2)nc1	i	7.02*	i	i	41.7*	-46.3*
CCCN(CC(=O)Nc1ccccc1OC)C(=O)c1cc(-c2cccs2)nn1-c1ccccc1	i	i	i	i	·	·
COc1ccc(C2=NS(=O)(=O)N(C)C(C(=O)Nc3ccc4c(c3)OCO4)=C2)cc1	i	i	i	i	·	·
CCOC(=O)CN(C(=O)CSc1nnnn1C)c1ccccc1	i	·	·	·	·	·
CC(C)(CNC(=O)c1cc2c(s1)CCCC2)N1CCOCC1	i	i	i	i	·	·
SMILES	TMEM16A act	CHT PAM	CHT inh	TMEM16A inh	CHT act confirm	HEK293 MP dye
Cc1cc(NC(=O)c2cc(-c3cccc(Cl)c3)on2)no1	i	i	i	i	·	·
CCN(c1ccccc1)S(=O)(=O)c1ccc(C(=O)N(CCCN(C)C)c2nc3cc4c(cc3s2)OCO4)cc1	i	i	i	i	43.2*	-37.2*
Cc1nc2c(C)cccc2c2c1COC2	i	i	i	i	55.3*	-59.5*
O=C(Nc1ccccc1C(=O)NCCN1CCOCC1)c1cccc([N+](=O)[O-])c1	i	i	i	i	57.7*	-57*
Cc1ccccc1-c1cc(C(=O)Nc2sc(C)c(C)c2C(N)=O)c2ccccc2n1	i	i	i	i	·	·
Cc1cc(NC(=O)CCCSc2nc(-c3ccco3)cc(C(F)(F)F)n2)n(-c2ccccc2)n1	i	i	i	i	15.4*	i
COc1ccc(N2CCN(C(c3cc(OC)ccc3OC)c3nnnn3Cc3ccco3)CC2)cc1 (stereo not given)	i	7.42*	i	i	21.3*	i
O=C(Nc1ccc2c(c1)OCO2)NC1(C(F)(F)F)Oc2ccccc2O1	i	i	i	i	·	·
CC(C)CCn1c(CN2CCOCC2)nc2c1c(=O)n(C)c(=O)n2C	i	i	i	i	·	·
c1csc(-c2nc3nc4ccccc4nc3n2Cc2ccc3c(c2)OCO3)c1	i	8.66*	i	i	15.4*	i
CCOc1cc(C2C(C(=O)OC)=CN(Cc3ccc(Cl)cc3)C=C2C(=O)OC)ccc1O	i	i	i	i	20.4*	i
Cn1c(SCC(=O)NC2(C#N)CCCCC2)nnc1-c1cccnc1	i	i	i	i	·	·
O=C(Cc1cccs1)N(Cc1ccco1)C1(C(=O)NC2CCCCC2)CCCCC1	i	i	i	i	55.0*	i
O=C(OCC#CCSc1nnc(-c2cccc3ccccc23)o1)c1ccc2ccccc2c1	i	·	·	·	·	·
O=C(NCC[C@@H]1C[C@@H]2C=C[C@H]1C2)c1cc(COc2ccc(F)cc2F)on1	i	i	i	i	·	·
Cc1cc(=O)oc2cc(OCC(=O)N3CCC(O)CC3)c(Cl)cc12	i	i	i	i	24.8*	-21.3*
O=C(CSc1nnc2ccccn12)NNC(=O)c1cccc(Cl)c1	i	·	·	·	·	·
O=C(CCCOc1ccccc1)N1CCN(C(=O)c2ccco2)CC1	i	i	i	i	·	·
COc1ccc(CC(NC(C)=O)C(=O)NC2CCN(C(=O)c3ccccc3F)CC2)cc1 (stereo not given)	i	i	i	i	·	·
CCn1c(SCC(=O)Nc2ccc(C(=O)OC)cc2)nnc1-c1cccs1	i	i	i	i	·	·
C=CC[n+]1c(-c2ccc(OC)c(OC)c2)csc1NNC(=O)Nc1ccccc1	i	i	i	100*	8.5	i
Cc1cc(=O)n2[nH]c(-c3ccc(F)cc3)cc2n1	i	i	i	i	42.2*	-30.9*
COc1cc(/C=C2\SC(=S)N(NC(=O)c3ccccc3O)C2=O)ccc1O	i	i	i	i	·	·
NC(=O)c1c(NC(=O)C2CC=CCC2C(=O)O)sc2c1CCCCC2 (stereo not given)	i	i	i	i	·	·
